# HT1080 IDH1KD tx: kills HT-1080 cells with IDH1 knockdown; 360,000 compounds, 2% hits; Potency, µM (series often up to 46.1 µM), inactives show at the top dose activity, negative = toxicity, actives largely listed as cytotoxic; HT-1080 IDH1 knockdown viability, ATP luminescence, 48 h;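 also: potency is read from the fitted curve at half-maximal effect; 0% = DMSO wells and -100% = cell-free medium wells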
#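 % activity derives from luminescence (CellTiter-Glo), normalised to DMSO and no-cell wells. HT-1080-IDH1KD cells, 750/well, had 48 h compound exposure at 37 °C.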
# ELG1 repair inh: blocks ELG1-dependent DNA repair in HEK293T cells; HEK293T ELG1-luciferase reporter, luminescence, 16 h; DNA damage induced by 5-fluorouridine; Potency, µM (highest dose often 46.1 µM), for the others: at the top dose activity change, negative = inhibition, usual class: inhibitors; 330,000 compounds, 2.3% hits; also: potency is read from the fitted curve at half-maximal effect; nearly all actives have a fitted effect of over 55% in size
#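 Luminescence from the luciferase reporter, measured 30 min after ONE-Glo reagent at room temperature, was the read-out. Beforehand, 2,000 cells per well were exposed for 16 hr at 37 °C to 5-fluorouridine together with compound or vehicle.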
# IL-1B inflam inh: inhibitors of inflammasome signaling (IL-1 beta secretion) | 360,000 compounds, 4.7% hits | activity change, % at 57.5 µM | THP-1 LPS/ATP IL-1B secretion, AlphaLISA, 16 h; hits give low values | AID 743279; in the data active = activity change below about -50%; inconclusive = mostly about -30% to -49%
#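 THP-1 cells pretreated 1 hr with compounds (up to 57.5 uM final), then stimulated with LPS (250 ng/mL final) plus ATP (1.25 mM final); secreted IL-1B measured by AlphaLISA after 16 hr, decreased signal indicating inhibition.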
# HT1080NT lethal: kills 2HG-producing HT-1080-NT fibrosarcoma cells; AID 686970; 360,000 compounds, 1.6% hits; Potency, µM (titrated, usually from 46.1 µM), without a hit: at the top dose activity, negative = less viability, usual class: cytotoxic; HT-1080-NT fibrosarcoma viability, CellTiter-Glo ATP luminescence, 48 h;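 also: NT is the 2HG producing partner of a matched IDH1 knockdown line; potency is read from the fitted curve at half-maximal effect; 0% = DMSO-treated cells and -100% = media-only wells without cells; nearly all actives have a fitted effect of over 55% in size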
#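 Luminescent CellTiter-Glo readout after 48 hours of compound exposure at 37 degrees C defined viability of HT-1080-NT cells. Activity was normalized to DMSO wells and cell-free media wells; concentration-response curves were fitted and assigned curve classes.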
# DT40 TDP1 CPT: DT40-hTDP1 cell growth loss with CPT. chicken DT40 Tdp1-/-;hTDP1 cells + 20 nM CPT, ATP luminescence, 48 h. Potency, µM (top dose mostly 46.2 µM), without a hit: at the top dose activity change, negative = growth inhibition, actives largely listed as inhibitors. 420,000 compounds, 12% hits. AID 686979; also: potency is read from the fitted curve at half-maximal effect; nearly all actives have a fitted effect of over 55% in size
#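 Cell growth measured by CellTiter-Glo luminescence after a minimum 48 h, 37 C compound exposure with 20 nM CPT in Tdp1-knockout DT40 cells stably expressing hTDP1, seeded 400/well; qHTS titration format.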
# DT40 TDP1 no CPT: qHTS for Inhibitors of human tyrosyl-DNA phosphodiesterase 1 (TDP1): qHTS in cells in absence of CPT; DT40 Tdp1-/- hTDP1 cells, no CPT, ATP luminescence, 48 h; Potency, µM (highest dose often 46.2 µM), for the others: top-dose activity change, negative = growth inhibition, hits mostly inhibitors; 420,000 compounds, 15% hits; AID 686978, 2013; also: potency is read from the fitted curve at half-maximal effect; nearly all actives have a fitted effect of over 55% in size
#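 Compound effects on proliferation are scored in DT40 Tdp1-/-;hTDP1 cells in the absence of CPT. ATP levels (CellTiter-Glo luminescence) are recorded after a ≥48 hr, 37 °C incubation.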
# Numbers without * were called inactive; ? = inconclusive; . = no result shown; [ ] = another dose, or the depositor's remark. Most compounds without a hit are left out; they make up all but 19% or so of the library. Unless noted, calls follow the shape of the dose curve; as a rule, active = well fitted curve in the direction sought with a large enough effect; inconclusive = small, poorly fitted or top-dose-only effect, or another doubt; inactive = no such curve, though single readings can be large; an effect the other way counts as inactive or inconclusive. Unless noted, % is scaled to controls: 0 for no effect and ±100 for the full control effect.
SMILES,HT1080 IDH1KD tx,ELG1 repair inh,IL-1B inflam inh,HT1080NT lethal,DT40 TDP1 CPT,DT40 TDP1 no CPT
Cc1cccc(C)c1NC(=O)c1csc(COCCO)n1,0%,.,9,19%,0%,-5%
CC(C)COc1ccc(C(=O)Nc2ccc([N+](=O)[O-])cc2)cc1,-1%,1.5µM*,0,14%,-23%,-22%
CC(NC(=O)Nc1ccccc1F)C(C)(C)C (stereo unspecified),5%,-7%,-13,4%,-9%,-4%
CCCC(=O)Oc1ccccc1C1SCc2cc(C)c(C)cc2CS1,?,7%,-22,-15%,18µM*,26µM*
CCc1ccc2c(CN3CCN(Cc4ccccc4)CC3)cc(=O)oc2c1,-18%,-9%,-61*,-10%,-23%,?
CC(=O)N1CCC2(CC1)OC(=O)C(C)=C2C(=O)NCc1ccc(Cl)cc1,.,.,.,.,10%,0%
CCOc1ccc(CCNC(=O)c2ccc3c(c2)N(Cc2ccccc2F)C(=O)c2ccccc2S3=O)cc1OCC (stereo unspecified),.,.,.,.,?,23µM*
O=C(COC(=O)c1cccc2c1C(=O)c1ccccc1C2=O)NC1CCCCC1,?,?,-132*,?,?,?
COc1cc2nc(N3CCN(C)CC3)nc(NC3CCN(Cc4ccccc4)CC3)c2cc1OC,11µM*,.,.,?,11µM*,11µM*
COC(=O)c1ccc(C23CC4(C2)[C@H](CN(Cc2cccnc2)[C@@H]4c2ccccc2)C3c2ccccc2)cc1 (stereo partly specified),-22%,-12%,30,0%,23µM*,23µM*
CN(C)/C=C/c1c([N+](=O)[O-])c2ccc(O)cc2n1-c1ccccc1,?,7.3µM*,-86*,?,-19%,?
COc1cccc(NC(=O)C(c2ccccc2)N2CCN(CC(=O)N3CCOCC3)CC2)c1 (stereo unspecified),4%,7%,31,12%,-19%,-22%
C[C@H](CO)N1C[C@H](C)[C@@H](CN(C)S(=O)(=O)c2cn(C)cn2)Oc2cc(Br)ccc2S1(=O)=O,4%,.,8,4%,-1%,?
O=C(CCc1ccccc1)NC1CC(=O)N(c2ccccc2)C1 (stereo unspecified),.,.,.,.,-16%,23%
O=S(=O)(Nc1ccc(-c2csc(-c3ccccc3)n2)cc1)c1ccc(F)cc1,-5%,21%,-101*,-7%,?,?
O=C(NCCc1ccc(Cl)cc1)c1cc(-c2ccncc2)nc2ccccc12,-13%,-27%,-13,-28%,?,?
Cc1nc(N2CCCC2)c2c(C(=O)N3CCN(c4ccccc4)CC3)c(C)oc2n1,.,.,.,.,-7%,-10%
O=C(Nc1nnc(S(=O)(=O)N2CCCCC2)s1)c1ccc(F)cc1,.,.,.,.,-10%,-17%
COc1ccc(CCN2CC(O)=C(c3nc4ccccc4c(=O)[nH]3)C2=N)cc1OC,-4%,?,-19,7%,?,18µM*
COC(=O)c1c(C)c2c(C)cc3ccccn3c-2c1C(=O)OC,-11%,-12%,-5,-3%,?,29µM*
N#Cc1ccccc1OCC(=O)Nc1nc(-c2ccccn2)cs1,?,.,82,?,2.9µM*,5.2µM*
CCOc1ccccc1C(=O)N(Cc1cc(OC)c(OC)c(OC)c1)c1ccccn1,.,.,.,.,18µM*,?
O=C(O)c1ccc(CNC(=O)C2CCN(S(=O)(=O)c3ccc4c(c3)OCCO4)CC2)cc1,-1%,.,-7,9%,-2%,-2%
CN(C)c1ccc(N2[C@@H](CC(=O)O)c3cc(C(F)(F)F)ccc3S2(=O)=O)cc1,2%,.,10,-2%,?,?
O=C1CCc2ccc(OCCCCN3CCN(c4cccc(Cl)c4Cl)CC3)cc2N1,3%,.,20,25%,16µM*,15µM*
SMILES,HT1080 IDH1KD tx,ELG1 repair inh,IL-1B inflam inh,HT1080NT lethal,DT40 TDP1 CPT,DT40 TDP1 no CPT
COc1ccc(C(=O)Nc2ccc(NC(=O)c3cccs3)cc2)cc1Cl,-1%,?,6,-1%,15µM*,18µM*
COc1ccc(OC)c(N(CC(=O)NCCSCc2ccc(C)cc2)S(C)(=O)=O)c1,-3%,9%,-62*,-7%,-21%,?
CN(C)S(=O)(=O)Oc1ccc(C(=O)Nc2cccc(C(F)(F)F)c2)cc1,?,21µM*,?,-28%,23µM*,15µM*
O=C(NCCS(=O)(=O)N1CCN(c2ccccc2)CC1)C12CC3CC(CC(C3)C1)C2,-7%,.,-1,-15%,26µM*,21µM*
Cc1ccc(C(C(=O)NC2CCCC2)N(C(=O)Cc2cccs2)c2cccc(C)c2C)o1 (stereo unspecified),-24%,-2%,10,-6%,21µM*,16µM*
COc1ccc(NS(=O)(=O)c2ccc(NC(=O)C3CC3)cc2)cc1,2%,-11%,4,-1%,8.2µM*,9.2µM*
C=C1C=C(C)n2ncc(C(=O)Nc3ccc(C)cn3)c2N1,18%,.,.,16%,-20%,?
Cc1ccc(S(=O)(=O)NCC(=O)NCC(=O)NCCc2ccc(Cl)cc2)cc1C,-18%,.,?,-11%,?,?
O=C(CSc1ncccn1)NCc1ccccc1Cl,-14%,?,-1,9%,0%,-5%
O=C(NCC1CCCO1)C(c1ccncc1)N(Cc1ccc(F)cc1)C(=O)CN1C(=O)c2ccccc2S1(=O)=O (stereo unspecified),-3%,0%,11,-3%,3%,?
CC(=O)Nc1cccc(/C(C)=N/Nc2ccc(S(=O)(=O)Nc3ccccc3C(=O)O)cc2[N+](=O)[O-])c1,3%,.,0,6%,-15%,-13%
COc1ccc(-n2ncc(C(=O)N3CCOCC3)c2C2CCN(C(=O)OC(C)(C)C)CC2)cc1,.,.,.,.,6%,-1%
COC(=O)c1cc2c(-c3ccccc3)cc3ccccn3c-2c1C(=O)OC,?,23µM*,-24,-24%,?,?
CC(C)(C)c1ccc(Nc2n[nH]c3ccccc23)cc1,?,.,0,?,?,?
Cc1cccc(C(=O)N2CCc3cc(CNC(=O)CSc4ccccc4)ccc32)c1,.,.,.,.,1%,-15%
Oc1ccc(Nc2nc(Cl)nc(NCc3ccco3)n2)cc1,-5%,7%,-109*,-7%,-5%,?
CC(=O)Oc1ccc(Cn2c(C)c(C(=O)N(C)Cc3ccc(F)cc3)sc2=O)cc1,-14%,.,-3,5%,?,?
Cc1cccc(Nc2nc(NCCCN3CCOCC3)nc(N)c2[N+](=O)[O-])c1,-2%,?,-80*,-8%,16µM*,15µM*
N#Cc1ccc2[nH]cc(C3c4cc(F)ccc4C=C(c4ccsc4)N3c3ccc(C#CCCO)cc3)c2c1 (stereo unspecified),15µM*,.,?,?,?,18µM*
CC1C(=O)N2CCCc3cc(NC(=O)C(=O)NCCCc4ccccc4)cc1c32 (stereo unspecified),-19%,29%,7,-8%,?,?
